In the library only some 4.4% were active in any assay of this set; here they are far more common.
HPGD inh: qHTS Assay for Inhibitors of HPGD (15-Hydroxyprostaglandin Dehydrogenase) | 15-hydroxyprostaglandin dehydrogenase [NAD(+)] (Homo sapiens), P15428 | purified HPGD, NADH fluorescence kinetic, PGE2 substrate | Potency, µM, hits mostly inhibitors | 150,000 tested, 4.3% active | AID 894, 2007; active = well fitted inhibition curve with a large enough effect, not every such curve was filed as active; inconclusive = small, poorly fitted or top-dose-only effect, or another doubt; inactive = no such curve, though single readings can be large or run the other way
Target sequence (P15428 whole entry, looked up): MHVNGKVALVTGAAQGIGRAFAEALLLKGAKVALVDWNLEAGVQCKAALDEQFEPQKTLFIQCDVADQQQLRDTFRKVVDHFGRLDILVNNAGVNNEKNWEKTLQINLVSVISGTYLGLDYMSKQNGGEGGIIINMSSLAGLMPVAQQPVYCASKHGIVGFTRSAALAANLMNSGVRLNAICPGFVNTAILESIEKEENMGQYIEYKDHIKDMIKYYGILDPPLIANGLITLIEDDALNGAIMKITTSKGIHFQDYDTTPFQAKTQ
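NADH formation kinetics: reaction with 30 uM PGE2 and 1 mM NAD+ (final), 20 nM enzyme, Tris-HCl pH 8 with Tween 20, after 15 min compound preincubation at room temperature. Fluorescence change, last versus first of five reads.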
p53ts 32C tox: qHTS Screen for Compounds that Selectively Target Cancer Cells with p53 Mutations: Cytotoxicity of p53ts Cells at the Permissive Temperature | H1299-p53A138V at 32C, ATP luminescence viability, 24 h | Potency, µM (highest dose often 46.1 µM), actives largely listed as cytotoxic | 130,000 tested, 0.93% active | AID 924, 2007; also: nearly all actives have a fitted effect of over 55% in size
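Viability by ATPlite luminescence after 24 h compound treatment (up to 46 uM) at the permissive 32C. Cells are H1299 carrying p53 A138V. Scale runs from DMSO basal to 100 uM tamoxifen as full kill; AC50 from Hill fits.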
p53ts 39C kill: qHTS Screen for Compounds that Selectively Target Cancer Cells with p53 Mutations: Cytotoxicity of p53ts Cells at the Nonpermissive Temperature | 130,000 tested, 1.5% active | Potency, µM (doses to about 46.1 µM), hits mostly cytotoxic | AID 902, 2007 | H1299-p53A138V viability at 39C, ATP luminescence, 24 h; also: nearly all actives have a fitted effect of over 55% in size
ALOX12 inhib: qHTS Assay for Inhibitors of 12-hLO (12-human lipoxygenase). purified 12-hLO, xylenol orange hydroperoxide absorbance. 150,000 tested, 0.12% active. AID 1452, 2008. Potency, µM (top dose mostly 57.1 µM), most hits filed as inhibitors; also: nearly all actives have a fitted effect of over 55% in size
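150 nM 12hLO, 25 mM Hepes pH 7.0 + 0.01% Triton X-100; cpd preinc 15 min RT; 40 uM arachidonic acid, 30 min RT; Fe-XO 30 min; A573/A405 ratio as read-out.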
Numbers stand for hits; . = inactive; ? = inconclusive; / = not tested or not shown; ! = a repeat was not active; [ ] = dose if it differs, or a comment. Unless noted, calls follow the shape of the dose curve; as a rule, active = well fitted curve in the direction sought with a large enough effect; inconclusive = small, poorly fitted or top-dose-only effect, or another doubt; inactive = no such curve, though single readings can be large; an effect the other way counts as inactive or inconclusive.

SMILES | HPGD inh | p53ts 32C tox | p53ts 39C kill | ALOX12 inhib
O=[N+]([O-])c1cc(Cc2ccccc2)cc(C=Nc2ccc(N3CCOCC3)cc2)c1O | 5µM | / | / | .
CC(=O)c1ccc(NC(=O)CO/N=C(\C)c2cccs2)cc1 | . | / | / | .
O=C(c1cccc(F)c1)N1CCC(c2c[nH]c3ccccc23)(c2c[nH]c3ccccc23)CC1 | / | . | ? | /
COc1ccc(CCNC(=O)C(=O)NCC(c2cccs2)S(=O)(=O)c2ccccc2)cc1 (stereo unspecified) | / | . | . | /
Cc1ccc(Nc2ccc(C(N)=O)cc2[N+](=O)[O-])cc1C | . | / | / | .
Cc1nn(-c2ccccc2)c2sc(C(=O)N3CCCCC3)cc12 | 3.98µM | . | . | .
NC([N-]/N=C/c1ccccn1)=[S]=[Fe].O=S(=O)(O)O | / | .[9.22 µM] | .[9.22 µM] | .[11.4 µM]
O=c1[nH]n(-c2cccc3cccnc23)c(=O)c2ccccc12 | 25µM | . | . | .
CC(C)CO/N=C1/C[C@@H](O)[C@@H](O)[C@@H]2[C@@H]3C(=O)N(C4CCCCC4)C(=O)[C@H]3CC[C@@H]12 | / | .[9.22 µM] | .[9.22 µM] | /
Cc1nn(-c2ccccc2)c2ncc(C(=O)c3cc(Cl)ccc3O)cc12 | 16µM | / | / | .
Cn1c(=O)n(CCc2ccccc2)c(=O)c2c1nc1n2CCN1c1ccc(Cl)cc1 | / | . | . | /
O=C(c1ccccc1Cl)N1CCCC(c2nc3c(nnn3Cc3ccccc3)c(=O)[nH]2)C1 (stereo unspecified) | 16µM | . | . | .
CC(C)(C)OC(=O)N1CCC(c2c(C(=O)NCCN3CCC(Cc4ccccc4)CC3)cnn2-c2ccccc2)CC1 | / | ? | 32µM | /
COC(=O)C1=COC(O[C@H]2OC(CO)[C@H](O)C(O)C2O)[C@H]2C1C(=O)C[C@@H]2C (stereo partly specified) | . | / | / | /
CCCCC(=O)Nc1cccc(-c2cn3ccsc3n2)c1 | . | ? | . | .
CCCCC/C=C\C/C=C\CCCCCCCC(=O)O | 8.9µM! | .[1.84 µM] | . | .
CCN1C=CC(=C2C(=O)c3ccccc3C2=O)C=C1 | . | 0.25µM | 0.25µM | .
Clc1ccccc1Nc1ncnc2c1nnn2Cc1ccccc1 | 22µM | . | . | .
O=C(Nc1ccc(N2CCC(N3CCCCC3)CC2)c(C(=O)O)c1)c1ccccc1 | / | . | . | /
CCOc1ccc(N2C(=O)c3cccnc3C2Nc2ccc(Cl)cc2)cc1 (stereo unspecified) | . | . | . | .
CCC(=O)N(CC)C1=C(O)c2ccccc2C(=O)C1=O | 13µM | / | / | .
Cc1cc(C)cc(NC(=O)Nc2ccccc2OCc2cc(=O)n3ccccc3n2)c1 | / | . | . | /
COc1ccc(-c2nn(CCC(=O)O)cc2/C=C2\SC(N)=NC2=O)cc1OC | 3.2µM | / | / | .
CCOc1ccc(NC(=O)c2oc3ccccc3c2NC(=O)Cc2ccc(F)cc2)cc1 | / | . | ? | /
CC1CCN(C(=O)C2CCN(S(=O)(=O)c3cccnc3)CC2)CC1 | . | / | / | .
SMILES | HPGD inh | p53ts 32C tox | p53ts 39C kill | ALOX12 inhib
Cc1ccc(CNC(=O)c2ccc3c(c2)N(Cc2ccccc2Cl)C(=O)CS3)cc1 | / | . | ? | /
O=C(N/N=C/c1ccc2c(c1)OCO2)/C(=C/c1ccc2c(c1)OCO2)NC(=O)c1ccccc1 | ? | / | / | .
NS(=O)(=O)c1cccc2c1c([N+](=O)[O-])cc1nc(O)c(O)nc12 | 16µM | . | . | .
Cc1ccc(C)c(NC(=S)c2ccccn2)c1 | 28.2µM | / | / | .
Cc1cc(C)n2c(=S)[nH]nc2n1 | 2.8µM | . | . | ?
Cc1sc(NC(=O)C2CCCC2)c(C#N)c1C | 10µM | / | / | .
O=C(CN1C(=O)C(c2ccc(F)cc2)=NC12CCCCCC2)Nc1ccc(F)c(Cl)c1 | / | . | 10µM | /
CCOc1cc(/C=C2/C(=O)N(c3ccccc3)N=C2C)ccc1OC(=O)c1ccco1 | 8.91µM | / | / | .
O=C(Cc1cccs1)NCc1cccs1 | 16µM | . | . | .
O=C(CC1=NCCNC(c2ccccc2)C1)c1ccccc1O (stereo unspecified) | 25µM | . | ? | ?
COc1ccc(NC(=O)C2CCCO2)cc1 (stereo unspecified) | 25µM | . | . | .
c1ccc(-c2nc(CSc3n[nH]c(-c4cccs4)n3)cs2)cc1 | 3.98µM | / | / | .
O=C(C1CCN(S(=O)(=O)c2cccc3nsnc23)CC1)N1CC=C(c2ccccc2)CC1 | . | . | . | .
O=C(NCCSc1c[nH]c2ccccc12)c1ccc(Br)o1 | 7.1µM | . | . | .
O=C(Nc1cccnc1)c1ccc(COc2ccccc2Cl)o1 | 14µM | / | / | .
CCc1ccc(Nc2ncccc2C#N)cc1 | ? | / | / | .

High-throughput results: PubChem BioAssay, National Center for Advancing Translational Sciences (NCATS)
